# An excerpt weighted towards active compounds, which were near 19% of everything screened.
# HT1080 IDH1KD tx – HT-1080 IDH1 knockdown cell toxicity (counter line); HT-1080 IDH1 knockdown viability, ATP luminescence, 48 h; Potency, µM (highest dose often 46.1 µM), actives largely listed as cytotoxic; 360,000 tested, 2% active
#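 Luminescent ATP read-out (CellTiter-Glo, 10 min at room temperature) after 48 h compound exposure at 37 °C gave viability of IDH1-knockdown HT-1080 cells. Activity was normalised to DMSO and cell-free wells, then fitted as concentration-response curves.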
# IL-1B inflam inh – blocks inflammasome-driven IL-1 beta release | THP-1 LPS/ATP IL-1B secretion, AlphaLISA, 16 h; stronger effect = lower value | activity change, % at 57.5 µM | 360,000 tested, 4.7% active | AID 743279; in the data active = activity change below about -50%; inconclusive = mostly about -30% to -49%
#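 Secreted IL-1B measured by AlphaLISA bead assay after 16 h compound exposure of THP-1 cells; compounds (final up to 57.5 uM) added 1 h before LPS (250 ng/mL) and ATP (1.25 mM) stimulation; lower signal means less secretion.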
# HT1080-NT tox – kills 2HG-producing HT-1080-NT fibrosarcoma cells | HT-1080-NT fibrosarcoma viability, CellTiter-Glo ATP luminescence, 48 h | Potency, µM (titrated, usually from 46.1 µM), most hits filed as cytotoxic | 360,000 tested, 1.6% active;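 note: NT is the 2HG producing partner of a matched IDH1 knockdown line; nearly all actives have a fitted effect of over 55% in size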
#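 Read-out is CellTiter-Glo luminescence after 10 minutes at room temperature, following 48 hours' compound treatment of HT-1080-NT cells (750 cells/well, RPMI, 5% FBS, 37 degrees C).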
# TDP1 cell noCPT – qHTS for Inhibitors of human tyrosyl-DNA phosphodiesterase 1 (TDP1): qHTS in cells in absence of CPT; DT40 Tdp1-/- hTDP1 cells, no CPT, ATP luminescence, 48 h; Potency, µM (doses to about 46.2 µM), hits mostly inhibitors; 420,000 tested, 15% active; note: nearly all actives have a fitted effect of over 55% in size
#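 Compound effects on proliferation are scored in DT40 Tdp1-/-;hTDP1 cells in the absence of CPT. ATP levels (CellTiter-Glo luminescence) are recorded after a ≥48 hr, 37 °C incubation.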
# uPA generation – inhibitors of cell surface uPA generation; cell surface uPA generation assay, qHTS; Potency, µM (doses to about 38.3 µM), actives largely listed as inhibitors; 330,000 tested, 0.31% active; active = well fitted inhibition curve with a large enough effect; inconclusive = small, poorly fitted or top-dose-only effect; inactive = no such curve, though single readings can be large or run the other way; tested in mouse RAW 264.7 cells; note: nearly all actives have a fitted effect of over 55% in size
# TDP1 cell CPT – DT40-hTDP1 cell growth loss with CPT; chicken DT40 Tdp1-/-;hTDP1 cells + 20 nM CPT, ATP luminescence, 48 h; Potency, µM (top dose mostly 46.2 µM), most hits filed as inhibitors; 420,000 tested, 12% active; note: nearly all actives have a fitted effect of over 55% in size
#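 Chicken DT40 Tdp1-/- cells stably complemented with human TDP1 were seeded at 400 cells/well in medium containing 20 nM camptothecin, exposed to pin-transferred compounds, and grown at 37 °C for at least 48 hr. Viability was read as ATP luminescence.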
# Numbers stand for hits; n = inactive; u = inconclusive; x = not tested or not shown; [ ] = remark or other dose. Unless noted, calls come from the whole dose curve; as a rule, active = well fitted curve in the direction sought with a large enough effect; inconclusive = small, poorly fitted or top-dose-only effect, or another doubt; inactive = no such curve, though single readings can be large; an effect the other way counts as inactive or inconclusive.
SMILES,HT1080 IDH1KD tx,IL-1B inflam inh,HT1080-NT tox,TDP1 cell noCPT,uPA generation,TDP1 cell CPT
O=C(Nc1ccc(Cl)cc1Cl)[C@@H]1CC=C[C@@H]2CCN(Cc3ccccc3)C(=O)[C@@H]21,x,x,x,u,x,10µM
c1ccc(Cn2nnnc2CN2CCN(Cc3ccc4c(c3)OCO4)CC2)cc1,n,n,n,u,n,21µM
CCCCc1ccc(NC(=O)CC(C)(C)C)cc1,n,-76.3,u,u,n,n
CCS(=O)(=O)c1ccc2oc(Nc3ccc(OC)cc3)nc2c1,n,n,n,n,n,n
COc1ccc(CCN(Cc2cc3cc(C)cc(C)c3nc2Cl)C(=O)C2CC2)cc1,u,-69,u,16µM,n,u
Cc1ccc(-c2csc3ncn(C(C)C(=O)O)c(=O)c23)cc1 (stereo not given),n,n,n,n,n,n
Cc1cc(NC(=O)CCCN2C(=O)c3cccnc3C2=O)no1,u,n,n,26µM,n,21µM
COc1ccc(NC(=O)Cn2cnc3c(nc4n3CCCCC4)c2=O)c(OC)c1,x,x,x,n,x,n
Cc1cc(OCC(=O)NCCc2ccc(Cl)cc2)c2c(C)cc(=O)oc2c1,n,n,n,n,n,n
Cn1c(CNC(=O)c2ccco2)nnc1SCC(=O)Nc1c(F)cc(F)cc1Br,n,n,n,n,x,n
[O-][N+](=C(c1ccccc1)c1ccccc1)c1ccccc1,n,n,n,u,n,u
Cc1ccc(S(=O)(=O)CCN2CCC(n3cccc3)CC2)cc1,n,-59,n,n,n,n
CCc1ccc(NC(=O)CCCOc2cc(=O)n(C)c3ccccc23)cc1,n,n,n,u,x,u
Cc1cc(C)c(C(=O)NC2CCCc3c2cnn3-c2cccc(C)c2C)o1 (stereo not given),u,n,n,u,n,21µM
Cc1ccccc1CNC1CCCCC1,n,n,n,n,n,n
CC(C)c1ccc(NC(=O)CCn2c(=O)c3cccn3c3ccccc32)cc1,x,x,x,14.6µM,x,20.6µM
CC(C)(C)OC(=O)N1CCC(CNC(=O)c2ccc(F)cc2)CC1,n,n,n,n,n,n
COC(=O)C[C@@H]1OC[C@H](Cc2ccccc2)N1S(=O)(=O)c1ccc(C)cc1,n,n,n,u,x,u
O=C(CSc1c2c(nc3ccccc13)CCC2)N1CCCC1,n,n,n,n,n,n
Cc1cccc(C)c1NC(=O)CSc1nc(-c2cccs2)cc(C(F)(F)F)n1,x,x,x,18µM,x,15µM
OCCCCNCc1ccc(OCc2ccc(Cl)cc2Cl)cc1,u,-101,u,23µM,n,21µM
Cc1nc2c3cc(Cl)ccc3n(CCN3CCCCC3)c2s1,u,n,u,23µM,u,21µM
Cc1ccc(Nc2c([N+](=O)[O-])c(=O)oc3ccccc23)cc1,u,x,u,12µM,x,u
O=C(CN1C(=O)/C(=C/c2cccc(Br)c2)SC1=S)N1CCCC1,n,n,n,9.2µM,n,3.26µM
O=C(Nc1ccccc1)N1CCc2c([nH]c3ccccc23)C1C(F)(F)F (stereo not given),n,-93,u,u,n,n
SMILES,HT1080 IDH1KD tx,IL-1B inflam inh,HT1080-NT tox,TDP1 cell noCPT,uPA generation,TDP1 cell CPT
Cc1cc(Cl)ccc1OCCSc1nnc(-c2cccs2)o1,x,x,x,u,x,n
CC(c1ccccc1)n1cnc2ccccc2c1=O (stereo not given),n,n,n,n,n,n
COC(=O)c1ccc(CN2C(=O)c3ccccc3C2=O)cc1,n,n,n,n,n,n
O=c1c2sc3ccccc3c2n(Cc2cccc(Cl)c2)c(=O)n1Cc1ccc(F)cc1,x,x,x,6.5µM,x,10µM
Cc1nn(-c2ccccc2)c2sc(C(=O)NNC(=O)COc3ccccc3)cc12,u,n,u,n,x,n
COCc1cc(=O)n2[nH]c(C)c(-c3ccc(Cl)cc3)c2n1,u,n,n,16µM,x,13µM
CCOc1ccc(CN2C(=O)C(=O)c3cccc(C)c32)cc1OC,x,x,x,1.64µM,x,u
CCOc1ccc(NS(=O)(=O)c2ccc(-c3coc(C)n3)cc2)cc1,n,n,n,u,n,u
O=C(CCl)N(O)c1ccc(C=Cc2ccccc2)cc1,n,-77,n,0.21µM,n,0.13µM
O=C(Cc1n[nH]c(=O)[nH]c1=O)N/N=C/CCc1ccccc1,n,n,n,n,n,n
CSCCC(c1nnnn1C1CCCC1)N1CCN(C/C=C/c2ccccc2)CC1 (stereo not given),n,n,n,u,x,u
COc1cccc(-c2oc3ccc(C)cc3c(=O)c2O)c1,x,x,x,13µM,x,20.6µM
CCOc1cccc2sc(=NC(=O)CCS(=O)(=O)c3ccccc3)n(CC)c12,n,n,n,12µM,n,u

# Bioassay records from PubChem.
